According to PubChem BioAssay AID1159580 (chemical genetic matrix, 2015):
Screen size: about 5,500 compounds; about 2,000 (36%) were called active. About 18% were inconclusive and are not listed. Rule as the data show it: active = normalized growth mostly below about 0.91 (no sharp cut-off); inconclusive = no clear call, values can overlap the other calls; inactive = mostly above about 0.92. The list shows a part of the results.

Assay: chemical genetic growth profiling, strain panel (AID 1159580);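 also: tested at 20 µM; growth read once vehicle control cultures reached saturation at 30 °C; 1 = growth at the plate median or of vehicle wells; lower values mean less growth of the strain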
Details: S. cerevisiae deletion strains, growth OD
[1] = locus YHR030C, strain SLT2, stronger effect = lower value
[2] = locus YHR079C, strain IRE1, stronger effect = lower value
[3] = locus YJL095W, strain BCK1, stronger effect = lower value
[4] = locus YJR066W, strain TOR1, stronger effect = lower value
[5] = locus YLR113W, strain HOG1, stronger effect = lower value
[6] = locus YNL183C, strain NPR1, stronger effect = lower value
[7] = locus YOR231W, strain MKK1, stronger effect = lower value
[8] = locus YPL256C, strain CLN2, stronger effect = lower value

Measured: normalized growth

O=c1cc(-c2ccc(O)cc2)oc2ccc(O)cc12
inactive: locus YAL021C, strain ccr4, stronger effect = lower value 0.99 | locus YAL026C, strain drs2, stronger effect = lower value 0.956 | locus YAL030W, strain snc1, stronger effect = lower value 0.972 | locus YBL061C, strain skt5, stronger effect = lower value 0.964 | locus YBR009C, strain hhf1, stronger effect = lower value 0.936 | locus YBR023C, strain chs3, stronger effect = lower value 0.987 | locus YBR171W, strain sec66, stronger effect = lower value 0.981 | locus YBR231C, strain swc5, stronger effect = lower value 0.979 | locus YBR279W, strain paf1, stronger effect = lower value 0.978 | locus YCL011C, strain gbp2, stronger effect = lower value 0.949 | locus YCL016C, strain dcc1, stronger effect = lower value 0.981 | locus YCL061C, strain MRC1, stronger effect = lower value 0.987 | locus YCL069W, strain vba3, stronger effect = lower value 0.98 | locus YCR088W, strain abp1, stronger effect = lower value 0.977 | locus YDL005C, strain med2, stronger effect = lower value 0.969 | locus YDL040C, strain nat1, stronger effect = lower value 0.985 | locus YDR001C, strain nth1, stronger effect = lower value 0.97 | locus YDR069C, strain doa4, stronger effect = lower value 0.922 | locus YDR137W, strain rgp1, stronger effect = lower value 0.96 | locus YDR159W, strain sac3, stronger effect = lower value 0.954 | locus YDR195W, strain ref2 0.943 | locus YDR297W, strain sur2, stronger effect = lower value 0.958 | locus YDR334W, strain swr1, stronger effect = lower value 0.976 | locus YDR335W, strain msn5, stronger effect = lower value 0.979 | locus YDR392W, strain spt3, stronger effect = lower value 0.935 | locus YEL003W, strain gim4, stronger effect = lower value 0.97 | locus YEL037C, strain rad23, stronger effect = lower value 0.971 | locus YEL061C, strain CIN8 (second series), stronger effect = lower value 0.952 | locus YER015W, strain faa2, stronger effect = lower value 0.997 | locus YER016W, strain bim1, stronger effect = lower value 0.983 | locus YER111C, strain swi4, stronger effect = lower value 0.973 | locus YER155C, strain BEM2 (second series), stronger effect = lower value 0.963 | locus YFR010W, strain ubp6, stronger effect = lower value 0.938 | locus YGL167C, strain pmr1, stronger effect = lower value 0.949 | locus YGL173C, strain kem1, stronger effect = lower value 0.961 | locus YGL227W, strain vid30, stronger effect = lower value 0.96 | locus YGL240W, strain doc1, stronger effect = lower value 0.964 | locus YGL253W, strain hxk2, stronger effect = lower value 0.992 | locus YHR013C, strain ard1, stronger effect = lower value 0.938 | locus YHR027C, strain rpn1, stronger effect = lower value 0.962 | [1] 0.989 | [2] 0.992 | locus YHR142W, strain chs7, stronger effect = lower value 0.976 | locus YJL092W, strain hpr5, stronger effect = lower value 0.984 | locus YJL095W, strain BCK1 (second series), stronger effect = lower value 0.978 | [3] 1 | locus YJL115W, strain asf1, stronger effect = lower value 0.978 | locus YJL129C, strain trk1, stronger effect = lower value 0.942 | locus YJL154C, strain vps35, stronger effect = lower value 0.991 | locus YJL164C, strain tpk1, stronger effect = lower value 0.958 | locus YJL166W, strain qcr8, stronger effect = lower value 0.977 | locus YJL187C, strain SWE1, stronger effect = lower value 0.973 | [4] 0.933 | locus YKL160W, strain elf1, stronger effect = lower value 0.987 | locus YKR026C, strain gcn3, stronger effect = lower value 0.963 | locus YKR091W, strain srl3, stronger effect = lower value 0.984 | locus YLL001W, strain dnm1, stronger effect = lower value 0.964 | locus YLL026W, stronger effect = lower value 0.986 | locus YLL041C, strain sdh2, stronger effect = lower value 0.995 | locus YLR027C, strain aat2, stronger effect = lower value 0.971 | [5] 0.951 | locus YLR221C, strain rsa3, stronger effect = lower value 0.988 | locus YLR258W, strain gsy2, stronger effect = lower value 0.977 | locus YLR262C, strain YPT6 (second series), stronger effect = lower value 0.959 | locus YLR320W, strain mms22, stronger effect = lower value 0.964 | locus YLR342W, strain FKS1, stronger effect = lower value 0.97 | locus YLR357W, strain rsc2, stronger effect = lower value 0.982 | locus YLR370C, strain arc18, stronger effect = lower value 0.947 | locus YLR384C, strain iki3, stronger effect = lower value 0.969 | locus YML120C, strain ndi1, stronger effect = lower value 0.956 | locus YMR058W, strain fet3, stronger effect = lower value 0.961 | locus YMR125W, strain sto1, stronger effect = lower value 0.947 | locus YMR129W, stronger effect = lower value 0.973 | locus YMR205C, strain PFK2, stronger effect = lower value 0.946 | locus YMR231W, strain pep5, stronger effect = lower value 0.974 | locus YNL071W, strain lat1, stronger effect = lower value 0.984 | [6] 0.932 | locus YNL209W, strain ssb2, stronger effect = lower value 0.975 | locus YNL248C, strain rpa49, stronger effect = lower value 0.988 | locus YNL322C, strain KRE1 (second series), stronger effect = lower value 0.97 | locus YNR049C, strain mso1, stronger effect = lower value 0.989 | locus YOR001W, strain rrp6, stronger effect = lower value 0.991 | locus YOR070C, strain gyp1, stronger effect = lower value 0.988 | locus YOR080W, strain dia2, stronger effect = lower value 0.967 | locus YOR083W, strain WHI5, stronger effect = lower value 0.918 | locus YOR106W, strain vam3, stronger effect = lower value 0.974 | [7] 0.968 | locus YOR265W, strain rbl2, stronger effect = lower value 0.961 | locus YOR270C, strain vph1, stronger effect = lower value 0.919 | locus YOR290C, strain snf2, stronger effect = lower value 0.943 | locus YPL051W, strain arl3, stronger effect = lower value 0.971 | locus YPL078C, strain atp4, stronger effect = lower value 0.987 | locus YPL106C, strain sse1, stronger effect = lower value 0.888 | locus YPL240C, strain hsp82, stronger effect = lower value 0.981 | [8] 0.973

COc1ccc2oc(-c3ccccc3OC)cc(=O)c2c1
inactive: [1] 0.875 | [2] 0.911 | [3] 0.889 | [4] 0.851 | [5] 0.966 | [6] 0.883 | [7] 0.91 | [8] 0.936
